BAZ2B block – qHTS Assay for Inhibitors of BAZ2B. Bromodomain adjacent to zinc finger domain protein 2B (Homo sapiens), Q9UIF8. AlphaScreen BAZ2B-H3K14Ac peptide displacement. Potency, µM (titrated, usually from 114 µM), actives largely listed as inhibitors. actives 4.4% (n = 360,000). AID 504333, 2011; note: nearly all actives have a fitted effect of over 60% in size
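AlphaScreen displacement of biotin-H3(5-23)K14Ac peptide (50 nM final) from BAZ2B (50 nM final) in PBS pH 7.4, 0.01% Tween-20; complex preformed 30 min RT, then compounds (top 110 uM) 30 min RT, beads 20 min dark.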
JMJD2A Tudor – qHTS Assay for Inhibitors of JMJD2A-Tudor Domain | Lysine-specific demethylase 4A (Homo sapiens), O75164 | AlphaScreen JMJD2A-Tudor / H3K4me3 peptide binding | Potency, µM (doses to about 114 µM), actives largely listed as inhibitors | actives 4.4% (n = 390,000) | AID 504339, 2011; note: nearly all actives have a fitted effect of over 50% in size
HP1b chromo inh – HTS for Inhibitors of HP1-beta Chromodomain Interactions with Methylated Histone Tails | Chromobox protein homolog 1 (Homo sapiens), P83916 | AlphaScreen HP1-beta / biotin-H3K9me3 peptide binding | Potency, µM (series often up to 114 µM), actives largely listed as inhibitors | actives 0.56% (n = 390,000) | AID 540317, 2011; note: nearly all actives have a fitted effect of over 70% in size
Target sequence (P83916 whole entry, looked up): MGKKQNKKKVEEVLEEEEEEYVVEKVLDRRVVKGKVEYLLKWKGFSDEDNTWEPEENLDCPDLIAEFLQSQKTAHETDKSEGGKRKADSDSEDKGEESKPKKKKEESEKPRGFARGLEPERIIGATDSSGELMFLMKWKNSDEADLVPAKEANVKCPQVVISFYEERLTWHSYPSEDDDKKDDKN
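Compound inhibition of the preformed complex between 50 nM HP1-beta and 50 nM biotinylated H3K9me3 peptide was read by AlphaScreen. Buffer was PBS pH 7.4 with 0.01% Tween-20. Incubations ran 30 min at room temperature, with 10 ug/mL donor/acceptor beads.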
Sfp inh – qHTS Assay for Inhibitors of Bacillus subtilis Sfp phosphopantetheinyl transferase (PPTase); actives 3.5% (n = 310,000); AID 1490, 2009; Biochemical Sfp PPTase activity, qHTS; 4'-phosphopantetheinyl transferase ffp (Bacillus subtilis), Q9F4F7; Potency, µM, most hits filed as inhibitors;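 note: the enzyme is Sfp with the accession as filed and its product quenches rhodamine fluorescence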
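With Hepes-Na pH 7.6 buffer containing 10 mM MgCl2, Sfp (15 nM) modified BHQ-2-YbbR (12.5 uM) using rhodamine-CoA (5 uM). Two reads 30 minutes apart at 525/598 nm yielded each well's rate.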
G9a inh – qHTS Assay for Inhibitors of Histone Lysine Methyltransferase G9a | AID 504332, 2011 | Potency, µM (titrated, usually from 102 µM), hits mostly inhibitors | actives 8.8% (n = 350,000) | Histone-lysine N-methyltransferase EHMT2 (Homo sapiens), Q96KQ7 | G9a H3K9 monomethylation, AlphaScreen, 2 h; note: nearly all actives have a fitted effect of over 75% in size
Target sequence (Q96KQ7 913-1193 limits assumed): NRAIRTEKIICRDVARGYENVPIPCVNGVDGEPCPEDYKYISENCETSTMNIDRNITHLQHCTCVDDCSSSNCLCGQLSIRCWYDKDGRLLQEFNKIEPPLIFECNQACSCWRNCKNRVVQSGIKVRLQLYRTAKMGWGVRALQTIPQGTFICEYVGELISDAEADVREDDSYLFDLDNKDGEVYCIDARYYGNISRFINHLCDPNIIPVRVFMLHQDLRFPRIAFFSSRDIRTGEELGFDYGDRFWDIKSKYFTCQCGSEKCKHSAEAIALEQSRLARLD
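Using a bead-based AlphaScreen, monomethylated H3K9 product from 2 h room-temperature reactions (G9a 20 nM, peptide 500 nM, SAM 20 uM) was detected with 0.5 ug/mL rabbit anti-H3K9me1 antibody.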
L3MBTL1 inh – qHTS Assay for the Inhibitors of L3MBTL1; Potency, µM (top dose mostly 57.1 µM), most hits filed as inhibitors; Lethal(3)malignant brain tumor-like protein 1 (Homo sapiens), Q9Y468; AlphaScreen L3MBTL1–H3K9me1 peptide binding; actives 0.66% (n = 230,000); AID 485360, 2010; note: nearly all actives have a fitted effect of over 60% in size
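L3MBTL1 (50 nM) pre-complexed 30 min with biotinylated H3(1-15)K9me1 peptide (75 nM), then compounds added for 30 min at room temperature; AlphaScreen streptavidin donor/nickel chelate acceptor beads (10 ug/mL final) read after 30 min dark incubation.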
Large screens that a line does not name were inactive. The list is not random: actives were taken first. Their share in the collection is about 12%. Calls come from the whole dose curve; as a rule, active = well fitted curve in the direction sought with a large enough effect; inconclusive = small, poorly fitted or top-dose-only effect, or another doubt; inactive = no such curve, though single readings can be large; an effect the other way counts as inactive or inconclusive.

COc1cc(CN(C(=O)c2ccccc2F)C2CCS(=O)(=O)C2)cc(OC)c1OC (stereo not given)	none (no result: Sfp inh, L3MBTL1 inh)
C=CCn1c(CCSCc2ccc(OC)c(C)c2)n[nH]c1=S	G9a inh 2µM
CC[C@]12c3[nH]c4ccc(OC)cc4c3CCN1C(=O)C(CC(=O)NCCCN(C)C)C[C@@H]2C(=O)N1CCN(C(=O)c2ccco2)CC1 (stereo not given in full)	none (no result: BAZ2B block, Sfp inh, G9a inh)
CN(C)CCCNCC(=O)NN(c1ccccc1)c1ccccc1	BAZ2B block 31.6µM, JMJD2A Tudor 0.794µM (no result: L3MBTL1 inh)
CCOC(=O)C1CN(c2cc3c(cc2F)c(=O)c(C(=O)O)cn3CC)OC1C(=O)OCC (stereo not given)	BAZ2B block inconclusive, JMJD2A Tudor 56.2µM, G9a inh 39.8µM
C#CCOCCOCCOCCNc1nc(N2CCN(C(=O)[C@H]([C@@H](C)CC)n3cc([C@@H](N)CO)nn3)CC2)nc(N2CCN(C(=O)[C@H](Cc3ccc(O)cc3)n3cc([C@@H](N)C(C)CC)nn3)CC2)n1 (stereo not given in full)	BAZ2B block 35µM, JMJD2A Tudor 35µM, G9a inh inconclusive, L3MBTL1 inh inconclusive
Cc1ccc(-n2nc(C(=O)N3CCC(C)CC3)c(=O)n(C)c2=O)cc1	none (no result: Sfp inh, L3MBTL1 inh)
C=CCn1c(CSCc2ccccc2)nnc1SCC(=O)NCc1ccccc1	none
CCOC(=O)c1c(NC(=O)COC(=O)CNC(=O)c2ccco2)sc(C)c1C	BAZ2B block inconclusive, JMJD2A Tudor 39.8µM
CCCCc1nn2c(=O)cc(COC(=O)c3ccco3)nc2s1	none (no result: Sfp inh, L3MBTL1 inh)
CN(C)c1ccc(C(=O)NCc2ccc3c(c2)OCO3)cc1	none
Cc1nc(-n2nc(C)c(Cc3ccccc3Cl)c2C)sc1C(=O)N1CCC(C)CC1	none (no result: Sfp inh, L3MBTL1 inh)
Cc1occc1-c1nnc(SCC(=O)NC2CCCCC2C)o1 (stereo not given)	none (no result: Sfp inh)
O=C(O)c1ccc(C(=O)C(=O)c2ccccc2)cc1	G9a inh 79µM (no result: L3MBTL1 inh)
Cc1nnc(NC2=NCCC2)s1	JMJD2A Tudor 79µM, G9a inh 28µM
CCN(CC(=O)Nc1c(F)cccc1F)C(=O)CCN1C(=O)c2cccc([N+](=O)[O-])c2C1=O	none (no result: Sfp inh)
CC1CC(NS(=O)(=O)c2cccs2)CC(C)(C)C1 (stereo not given)	none (no result: L3MBTL1 inh)
CC(C)(C)C1CCc2c(sc(N)c2C(N)=O)C1 (stereo not given)	Sfp inh 50.1µM, G9a inh 3.98µM
CCC(C)c1ccc(O)c(N)c1 (stereo not given)	JMJD2A Tudor inconclusive, Sfp inh 50µM, G9a inh 2.8µM
COc1cc2c(=O)n(Cc3ccccc3Cl)c(=O)n(CC(=O)Nc3ccc(C)c(C)c3)c2cc1OC	none (no result: Sfp inh, L3MBTL1 inh)
N#CCCN/N=C(\Cc1nc2ccccc2[nH]1)c1ccccc1	G9a inh 50.1µM (no result: L3MBTL1 inh)
CCn1c(Cc2ccccc2)n[nH]c1=S	JMJD2A Tudor inconclusive, G9a inh inconclusive (no result: L3MBTL1 inh)
Cc1ccc(Cn2cccc2C2=NC(C)(C)CO2)cc1	none (no result: BAZ2B block, Sfp inh, L3MBTL1 inh)
Cc1ccc(O)c(C(=O)/C=C/c2ccc3c(c2)OCCCO3)c1	BAZ2B block 28.2µM, JMJD2A Tudor 15.8µM, HP1b chromo inh inconclusive, G9a inh 7.08µM, L3MBTL1 inh inconclusive
COc1ccccc1NC(=O)CSC(N)=O	JMJD2A Tudor inconclusive, Sfp inh 45µM, G9a inh 35µM (no result: L3MBTL1 inh)
COc1cccc(CNc2ncnc3onc(-c4ccc(F)cc4)c23)c1	none (no result: Sfp inh, L3MBTL1 inh)
Cn1sc(NC(=O)c2ccc(Cl)cc2)nc1=O	Sfp inh 56µM, G9a inh 40µM
CCOC(=O)c1c(NC(=O)Cn2cnc([N+](=O)[O-])n2)sc2c1CCCC2	G9a inh 45µM
COc1ccc(NC(=O)C2CCN(S(=O)(=O)c3c(C)noc3/C=C/N(C)C)CC2)cc1	none (no result: L3MBTL1 inh)
CCOC(=O)c1c(N/N=C/c2cccnc2)n[nH]c1C	G9a inh 71µM
